# From the supplement of paper PMC11577813, “Eurasian spruce bark beetle detects lanierone using a highly expressed specialist odorant receptor, present in several functional sensillum types” (BMC Biology, 2024)
# ± gives the standard deviation of the averaged measurements.
# Assays:
# [1] = test system: (+)-isopinocamphone A-neuron OSN class; test: net action potential response of A-neuron (blank-subtracted) (spikes/s (Hz)); higher = stronger excitation; settings: 10 µg on filter paper; neuron: A neuron (large spike amplitude)
# Summary of the method: (§1)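 Single sensillum recordings with tungsten electrodes were taken from one fixed antenna of live lab-reared adult Ips typographus, with each compound (10 μg in paraffin oil on filter paper in a pipette) given as a 0.5 s pulse at 0.3 L/min into a humidified, charcoal-filtered 1.8 L/min airstream. AutoSpike counts of A-neuron or B-neuron spikes in 0.5 s windows had the pre-stimulus count subtracted. Responses were then converted to spikes/s, blank-subtracted and averaged over 1–4 sensilla.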
# [2] = test system: (+)-trans-4-thujanol A-neuron OSN class; test: as above; settings: 10 µg on filter paper; neuron: A neuron (large spike amplitude)
# Summary of the method: as §1
# [3] = test system: (5S,7S)-trans-conophthorin A-neuron OSN class; test: as above; settings: 10 µg on filter paper; neuron: A neuron (large spike amplitude)
# Summary of the method: as §1
# [4] = test system: ipsdienol A-neuron OSN class; test: as above; settings: 10 µg on filter paper; neuron: A neuron (large spike amplitude)
# Summary of the method: as §1
# [5] = test system: myrcene A-neuron OSN class; test: as above; settings: 10 µg on filter paper; neuron: A neuron (large spike amplitude)
# Summary of the method: as §1
# [6] = test system: p-cymene A-neuron OSN class; test: as above; settings: 10 µg on filter paper; neuron: A neuron (large spike amplitude)
# Summary of the method: as §1
# [7] = test system: lanierone-responsive B-neuron OSN class (ItypOR36); test: net action potential response of lanierone B-neuron (blank-subtracted) (spikes/s (Hz)); higher = stronger excitation; settings: 10 µg on filter paper, neuron: B neuron (small spike amplitude)
# Summary of the method: as §1
# [8] = co-localized A-neuron class: (4S)-cis-verbenol
# [9] = co-localized A-neuron class: (5S,7S)-trans-conophthorin
# [10] = co-localized A-neuron class: (+)-isopinocamphone
# [11] = co-localized A-neuron class: (+)-trans-4-thujanol
# [12] = co-localized A-neuron class: ipsdienol
# [13] = co-localized A-neuron class: myrcene
# [14] = co-localized A-neuron class: p-cymene
Compound,net action potential response [1],net action potential response [2],net action potential response [3],net action potential response [4],net action potential response [5],net action potential response [6],"net action potential response [7, 8]","net action potential response [7, 9]","net action potential response [7, 10]","net action potential response [7, 11]","net action potential response [7, 12]","net action potential response [7, 13]","net action potential response [7, 14]"
C=CC(=C)C[C@@H](O)CC(C)C (racemic) [(±)-Ipsenol],-1.33 ± 5,2 ± 2.8,-1.33 ± 6.1,19.3 ± 15,-2,-4,-1.33 ± 5,0 ± 5.3,0 ± 3.5,0.5 ± 1.9,-5.33 ± 2.3,-4,-8 ± 5.7
OCCc1ccccc1 [2-Phenylethanol],7.33 ± 3.1,3.5 ± 4.7,0 ± 1.6,,0,2.67 ± 3.1,-4 ± 2,-3 ± 3.8,2 ± 3.5,1 ± 3.5,-3.33 ± 11,2,6 ± 10
CC12CCC(CC1=O)C2(C)C (racemic) [(±)-Camphor],125 ± 40,2 ± 5.7,5.33 ± 7,,-6,6.67 ± 16,-2.67 ± 3.1,0,-6.67 ± 2.3,-1.5 ± 1,-2.67 ± 6.1,-2,1 ± 1.4
C=CC(C)(C)O [2-Methyl-3-buten-2-ol],0.667 ± 1.1,7 ± 11,3.33 ± 4.2,,-8,1 ± 1.4,-4.67 ± 5,-4.67 ± 7,2 ± 2,-3.5 ± 7.2,3.33 ± 11,4,-6 ± 2.8
CCC/C=C/C=O [(E)-hex-2-enal],-3.33 ± 2.3,1 ± 5.8,4.67 ± 4.2,-0.667 ± 1.1,2,3 ± 1.4,-2.67 ± 18,0 ± 2,-2.67 ± 3.1,-1.5 ± 3.4,0.667 ± 1.1,-6,-2 ± 8.5
